Assay outcomes: PubChem BioAssay, National Center for Advancing Translational Sciences (NCATS)
The list is not random: actives were taken first. Their share in the collection is about 6.5%.
Vaccinia mCherry: vaccinia inhibition (mCherry reporter); Vaccinia virus mCherry reporter infection, fluorescence; Potency, µM (series often up to 36.5 µM), hits mostly inhibitors; actives 0.63% (n = 310,000); AID 720579; calls by dose curve; tested in A549 cells; also: nearly all actives have a fitted effect of over 35% in size
Vaccinia Venus: vaccinia inhibition (Venus reporter) | Vaccinia virus Venus reporter expression, fluorescence | Potency, µM (highest dose often 36.5 µM), most hits filed as inhibitors | actives 0.46% (n = 330,000) | AID 720580; calls by dose curve; tested in A549 cells; also: nearly all actives have a fitted effect of over 30% in size
Marburg entry inh: blocks Marburg virus binding to or entry into cells; Potency, µM (series often up to 37.8 µM), usual class: inhibitors; actives 1.8% (n = 300,000); AID 540276; Marburg virus pseudotyped entry inhibition, cell reporter; calls by dose curve; tested in HEK293 cells
FMDV inh: antivirals against foot and mouth disease virus. Potency, µM (highest dose often 57.9 µM), most hits filed as inhibitors. AID 1159524. actives 1.2% (n = 410,000). FMDV antiviral cell-based qHTS; calls by dose curve; tested in HEK293T cells; also: read-out not given here; nearly all actives have a fitted effect of over 45% in size
Lassa entry inh: inhibitors of Lassa virus binding or cell entry. AID 540256. Lassa virus pseudotype entry inhibition, cell reporter. actives 1.2% (n = 300,000). Potency, µM (titrated, usually from 37.9 µM), most hits filed as inhibitors; calls by dose curve; tested in HEK293 cells; also: nearly all actives have a fitted effect of over 50% in size
HCMV inh: blocks human cytomegalovirus replication | HFF cells, HCMV-luciferase reporter, 72 h; stronger effect = lower value | activity change, negative = inhibition, % at 57.5 µM | actives 4.5% (n = 410,000); in the data active = activity change below about -60%; inconclusive = no clear call, values can overlap the other calls; inactive = above about -39%
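Compounds were evaluated in HFFs infected with an HCMV luciferase reporter virus (MOI 1 PFU/cell). Luciferase in lysates collected 72 h post infection served as the replication measure.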
A number is an active result; - = inactive; ? = inconclusive; . = no result shown; ! = not active in a repeat.

SMILES	Vaccinia mCherry	Vaccinia Venus	Marburg entry inh	FMDV inh	Lassa entry inh	HCMV inh
CC(=O)Nc1ccc(S(=O)(=O)N(C)c2ccc(OCC(=O)NCCc3ccccc3F)cc2)cc1	.	.	.	?	.	-61.6
COC(=O)CC(=O)CSc1nc2cc(C(=O)NCC(C)C)ccc2c(=O)n1CCc1ccccc1	-	-	.	-	?	-94
COc1ccccc1N=c1scc(-c2ccc3c(c2)NC(=O)CO3)n1CC1CCCO1 (stereo not drawn)	.	-	?	35.5µM	?	?
CC(=O)Nc1cccc(C(=O)Nc2cc(C(F)(F)F)ccc2-n2cncn2)c1	?	-	.	-	.	-
Cc1cc(NC(=O)CCC(=O)N(Cc2ccco2)C(C(=O)NC2CCCC2)c2ccc(F)cc2)no1 (stereo not drawn)	-	-	?	-	-	-63.2
Cc1cccc(NC(=S)N=Nc2c(O)n(CN3CCOCC3)c3ccccc23)c1C	.	.	-	?	.	-77
O=S(=O)(Nc1cc2nc3ccccc3nc2n1Cc1ccccc1)c1ccc(Cl)cc1	-	-	?	-	7.3µM!	-91
C=CCN(c1ccccc1)S(=O)(=O)c1cccc(C(=O)Nc2nc3ccccc3[nH]2)c1	-	-	?	22.4µM	-	-
Cc1ccc(C(NC(=O)C2CCCCC2)c2c(O)ccc3ccccc23)cc1 (stereo not drawn)	-	?	?	-	?	-66
C[C@H](CO)N1C[C@H](C)[C@H](CN(C)C(=O)Cc2ccncc2)Oc2ncc(Br)cc2C1=O	?	8.91µM	.	-	.	-
C=CCC12C=C(OC)C(=O)C(C1=O)C1c3ccccc3CC12 (stereo not drawn)	.	.	-	.	?	.
COc1ccc(OC)c(N/C(C)=C/C(=O)c2ccccc2)c1	-	-	?	-	-	-
COC(=O)[C@@H]1CC2=CC(=O)CC[C@]2(C)[C@@]23O[C@@H]2C[C@@]2(C)[C@H](CC[C@@]24CCC(=O)O4)[C@@H]13	.	.	.	-	.	.
COc1ccc(N2CC(C(=O)N3CCN(S(=O)(=O)c4ccc(F)c(F)c4)CC3)CC2=O)c(OC)c1 (stereo not drawn)	-	-	-	-	-	-
C[C@@H]1[C@H](c2ccccc2)OCCS(=O)(=O)N1Cc1ccccc1Br	-	-	.	.	.	.
Cc1ccc(-c2nc(Nc3cccc(O)c3)c3ccccc3n2)cc1	.	.	.	-	.	?
COc1ccccc1-c1cc(C(F)(F)F)nc(S(=O)(=O)CCCC(=O)NCc2ccc(F)cc2)n1	?	-	?	14µM	?	-99
Cc1cccn2c(Nc3ccccc3)c(-c3ccccn3)nc12	?	-	?	-	-	-66.2
CN(C)c1ccc(/C=C/[N+](=O)[O-])cc1	-	-	-	-	-	-
Cc1ccccc1-n1nnnc1SCC(=O)NNC(=O)c1ccc(NC(=O)CC#N)cc1	.	.	.	-	.	-
O=C(c1nn2c(C(F)(F)F)cc(-c3ccccc3)nc2c1Cl)N1CCN2CCCC2C1 (stereo not drawn)	?	-	?	-	-	-61
CCOC(=O)C(=CNc1ccc(NC2=NCC(C)S2)cc1)C(=O)OCC (stereo not drawn)	?	?	?	-	?	-66.3
C[C@@H]1CCCCO[C@@H](CN(C)Cc2ccc(Cl)c(Cl)c2)[C@@H](C)CN([C@H](C)CO)C(=O)c2cc(NC(=O)CCC(F)(F)F)ccc2O1	?	?	.	-	.	-60
COc1ccccc1C(CC(=O)c1ccccc1)C(=O)c1ccccc1 (stereo not drawn)	-	-	.	-	.	-
Cc1sc(-c2cc3ccccc3oc2=O)nc1-c1ccc(Cl)cc1	-	-	.	-	-	-
SMILES	Vaccinia mCherry	Vaccinia Venus	Marburg entry inh	FMDV inh	Lassa entry inh	HCMV inh
O=C(Nc1cccnc1)c1ccc(Cl)c(S(=O)(=O)N2CCc3ccccc32)c1	-	-	-	-	-	?
Cc1ccc(-c2cn3c(n2)sc2cc(C(=O)NC(C)C45CC6CC(CC(C6)C4)C5)ccc23)cc1 (stereo not drawn)	-	-	.	-	-	.
CCC(=O)NC(c1cccs1)c1ccc2cccnc2c1O (stereo not drawn)	?	?	.	-	.	-101
Cc1ccc(S(=O)(=O)N(C)C)cc1NC(=S)NC12CC3CC(CC(C3)C1)C2	.	.	-	-	-	-
COc1ccc(N(C)S(=O)(=O)c2cccc(C(=O)NC3CCCCCC3)c2)cc1	-	-	?	?	?	-
Cn1nc(CC(=O)NC2CCCCCC2)c2ccccc2c1=O	-	-	.	?	.	-72
C=CCn1c(SCc2c(C)noc2C)nc2sc3c(c2c1=O)CCCC3	.	.	21µM	-	?	-
CCOc1ccc2nc(N3CCCC(C(=O)NCCCN4CC(C)CC(C)C4)C3)sc2c1 (stereo not drawn)	.	.	.	-	.	-
O=C(NCCO)c1cn(C2CCCN(Cc3cccc(C(F)(F)F)c3)C2)nn1 (stereo not drawn)	-	-	.	-	.	.
COc1cc(CN2CCOc3ccc(CN4CCC(Oc5cccnc5)CC4)cc3C2)ccc1F	-	-	.	?	.	.
COc1ccc(CCCc2nc3ccccc3[nH]2)cc1	-	-	-	-	-	-
O=C(NCC(c1ccco1)N1CCCC1)c1ccc(Cl)c(S(=O)(=O)N2CCc3ccccc32)c1 (stereo not drawn)	?	?	11µM	?	?	?
COc1cccc(OC)c1OCCNCC1COc2ccccc2O1 (stereo not drawn)	-	-	13µM!	-	-	-
C=CC[C@@H](CC(=O)N[C@H](CO)Cc1ccccc1)C(=O)N[C@@H](C)COC(=O)[C@@H](CC=C)CC(=O)OC(C)(C)C	-	-	.	-	.	-60
CCC1CCCCN1CC(=O)N1CCCc2c1c(=O)oc1ccc(OCc3ccccc3)cc21 (stereo not drawn)	-	-	?	-	-	-
